For four molecules, composite z-score and z-score results are on record in PubChem BioAssay.

Active and inactive are the calls of the source. Unless noted, the rule behind the calls is not given here.

The test system of test [1] is Wnt5a (protein binding on small-molecule microarray). As to the kind of experiment: Wnt5a binders on small-molecule microarray, primary screen, biophysical, 635/667 nm fluorescence (AID 1142).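 Note: fluorescence read at 667 nm with signal to noise per printed feature.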 As to conditions: 635 nm fluorescence, higher = more signal.
The nature of test [2]: cell viability in Huh7 cells, primary screen, cytotoxicity control for HCV replication inhibitor project, CellTiter-Glo luminescence, basal, 48 h (AID 1143).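 Note: Huh7 hepatoma cells carrying a hepatitis C replication reporter with no stimulus; test concentration not given here.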 As to conditions: Huh7 HCV replicon, higher = more signal, called active from +8 up or from −8 down.
Test [3] can be described thus: P. aeruginosa biofilm formation inhibitors, primary screen, PAO1 strain, BacTiter-Glo luminescence, LB-PBS (AID 1144). As to conditions: 12 h, higher = more signal.
The nature of test [4]: CREB reporter modulators without forskolin, primary screen, cell-based, PC12, CRE-LacZ reporter, unstimulated (AID 1145). As to conditions: no forskolin, luminescence, 4.5 h, higher = more signal, called active from +8 up or from −8 down.
Test [5] is described as follows: CREB reporter modulators under forskolin, primary screen, cell-based, PC12, CRE-LacZ reporter, forskolin-stimulated (AID 1146).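 Note: PC12 cells with 6xCRE LacZ reporter stimulated by forskolin 10 µM; beta-galactosidase reporter signal reflecting CREB driven transcription.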 As to conditions: luminescence, 4.5 h, higher = more signal, called active from +8 up or from −8 down.
Test [6] deals with Streptavidin (Streptomyces avidinii) (UniProt P22629). Briefly: streptavidin binders on small-molecule microarray, primary screen, artefact control for SMM compound annotation, biophysical, 635/667 nm fluorescence (AID 1147).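 Note: signal reflects streptavidin binding to arrayed compounds as a control protein.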 As to conditions: streptavidin binding, higher = more signal.
Chain of Streptavidin (Streptomyces avidinii) (P22629 whole entry, looked up): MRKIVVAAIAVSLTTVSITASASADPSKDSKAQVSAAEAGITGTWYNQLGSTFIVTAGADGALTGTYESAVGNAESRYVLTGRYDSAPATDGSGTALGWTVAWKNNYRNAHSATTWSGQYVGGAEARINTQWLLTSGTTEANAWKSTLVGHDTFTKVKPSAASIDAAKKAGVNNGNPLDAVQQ
The nature of test [7]: small-molecule binders of probe aInhba, primary screen, biochemical, small-molecule microarray, 635/667 nm fluorescence (AID 1148).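 Note: score merges 667nm spot fluorescence with signal-to-noise for antibody binding to printed compounds.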 As to conditions: higher = more signal.
Test [8] has as its target Torsin-1A (Homo sapiens) (UniProt O14656). Briefly: torsin A binders from cell lysate, primary screen, small-molecule microarray, wild-type, 635/667 nm (AID 1149). As to conditions: COS7 hTOR1A-WT lysate, 635 nm fluorescence, higher = more signal.
Test [9] has the same target. Briefly: small-molecule binders of mutant TOR1A in lysate, primary screen, cell lysate, small-molecule microarray, COS7 lysate, 635/667 nm fluorescence (AID 1150).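 Note: score pools 667 nm emission and signal to noise measuring lysate protein binding.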 As to conditions: COS7 hTOR1A mutant lysate, 635 nm fluorescence, higher = more signal.
Test [10] has as its system Sonic hedgehog protein (Shh). Briefly: small-molecule binders of Shh protein, primary screen, biochemical, small-molecule microarray, 635/667 nm fluorescence (AID 1151).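 Note: Shh protein binding to compounds spotted on small-molecule microarray slides; score combines spot fluorescence intensity with signal-to-noise across triplicate slides.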 As to conditions: small-molecule microarray binding, 635 nm fluorescence; higher = more signal.
Test [11] in a line: E. coli DRC41 culture turbidity changes, primary screen, E. coli filamentation inducer project, strain DRC41, OD650, 48 h (AID 1152).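 Note: E. coli MC1000 strain DRC41 lacking acrAB efflux pump and sulA.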 As to conditions: E. coli DRC41 (acrAB sulA), higher = more signal, called active from +8 up or from −8 down.
Test [12] is described as follows: small-molecule binders of probe aLefty1, primary screen, biochemical, small-molecule microarray, 635/667 nm fluorescence (AID 1153).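 Note: score merges spot fluorescence with signal-to-noise ratio from the scanned slide images.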 As to conditions: higher = more signal.
Test [13] is described as follows: PSAC antagonists in infected red cells, primary screen, cell-based, P. falciparum Indochina, OD700, 1 h (AID 1154). As to conditions: P. falciparum Indochina infected RBC osmotic lysis, higher = more signal, called active from +8 up or from −8 down.
Test [14] is described as follows: PSAC antagonists in infected red cells, primary screen, cell-based, P. falciparum Indochina, OD700, 2 h (AID 1155).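 Note: lysis reports solute entry through the parasite surface anion channel PSAC; channel blockers reduce lysis of infected cells.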 As to conditions: P. falciparum Indochina infected erythrocytes, osmotic lysis OD700; higher = more signal, called active from +8 up or from −8 down.
A short description of test [15]: osmotic lysis modulators in infected erythrocytes, primary screen, PSAC antagonist project, cell-based, P. falciparum Indochina, OD700, 3 h (AID 1156). As to conditions: higher = more signal, called active from +8 up or from −8 down.
The nature of test [16]: PSAC antagonists in infected red cells, primary screen, cell-based, P. falciparum Indochina, OD700, 18 h (AID 1157). As to conditions: P. falciparum Indochina infected erythrocytes, osmotic lysis OD700, 18 h; higher = more signal, called active from +8 up or from −8 down.
Test [17] can be described thus: modulators of S6 phosphorylation in cells, primary screen, cell-based, A549, cytoblot, luminescence, serum-stimulated (AID 1158).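 Note: serum-stimulated A549 lung adenocarcinoma cells; signal is phosphorylated S6 detected by cytoblot immunostaining with HRP secondary.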 As to conditions: A549 phospho-S6 cytoblot, 5 h, higher = more signal.
In test [18] the target is NADPH oxidase 2 (Homo sapiens) (UniProt P04839). Briefly: NOX2-dependent H2O2 signal modulators, primary screen, NOX inhibitor project, cell-based, HEK293-NOX2, PMA-stimulated, Amplex Red fluorescence (AID 1159). Note: test concentration not given here. As to conditions: 45 min, higher = more signal, called active from +8 up or from −8 down.
Chain of NADPH oxidase 2 (Homo sapiens) (P04839 whole entry, looked up): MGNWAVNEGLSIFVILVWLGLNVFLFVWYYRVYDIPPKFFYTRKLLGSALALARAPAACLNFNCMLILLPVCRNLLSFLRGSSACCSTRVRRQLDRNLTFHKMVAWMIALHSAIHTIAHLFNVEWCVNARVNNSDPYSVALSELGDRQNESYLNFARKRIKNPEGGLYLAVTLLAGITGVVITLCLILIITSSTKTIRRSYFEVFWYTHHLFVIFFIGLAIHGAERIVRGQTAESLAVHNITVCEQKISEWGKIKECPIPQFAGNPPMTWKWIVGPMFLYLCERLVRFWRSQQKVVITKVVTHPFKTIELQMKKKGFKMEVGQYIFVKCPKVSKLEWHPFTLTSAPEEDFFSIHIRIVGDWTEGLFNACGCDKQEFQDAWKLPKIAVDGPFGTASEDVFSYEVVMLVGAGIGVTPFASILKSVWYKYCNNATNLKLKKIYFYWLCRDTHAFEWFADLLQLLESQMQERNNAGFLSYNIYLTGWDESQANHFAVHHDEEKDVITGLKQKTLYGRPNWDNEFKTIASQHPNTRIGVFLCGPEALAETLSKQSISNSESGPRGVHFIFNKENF
Test [19] concerns the target NADPH oxidase 4 (Homo sapiens) (UniProt Q9NPH5). Briefly: NOX4-dependent H2O2 signal modulators, primary screen, NOX inhibitor project, cell-based, HEK293-NOX4, tetracycline-induced, Amplex Red fluorescence (AID 1160). As to conditions: 45 min, higher = more signal, called active from +8 up or from −8 down.
Test [20] concerns the target NADPH oxidase 5 (Homo sapiens) (UniProt Q96PH1). As to the kind of experiment: NOX5-dependent H2O2 signal modulators, primary screen, NOX inhibitor project, cell-based, HEK293-NOX5, Amplex Red fluorescence (AID 1161). As to conditions: HEK293-NOX5, ionomycin, 45 min, higher = more signal.

Chain of NADPH oxidase 4 (Homo sapiens) (Q9NPH5 whole entry, looked up): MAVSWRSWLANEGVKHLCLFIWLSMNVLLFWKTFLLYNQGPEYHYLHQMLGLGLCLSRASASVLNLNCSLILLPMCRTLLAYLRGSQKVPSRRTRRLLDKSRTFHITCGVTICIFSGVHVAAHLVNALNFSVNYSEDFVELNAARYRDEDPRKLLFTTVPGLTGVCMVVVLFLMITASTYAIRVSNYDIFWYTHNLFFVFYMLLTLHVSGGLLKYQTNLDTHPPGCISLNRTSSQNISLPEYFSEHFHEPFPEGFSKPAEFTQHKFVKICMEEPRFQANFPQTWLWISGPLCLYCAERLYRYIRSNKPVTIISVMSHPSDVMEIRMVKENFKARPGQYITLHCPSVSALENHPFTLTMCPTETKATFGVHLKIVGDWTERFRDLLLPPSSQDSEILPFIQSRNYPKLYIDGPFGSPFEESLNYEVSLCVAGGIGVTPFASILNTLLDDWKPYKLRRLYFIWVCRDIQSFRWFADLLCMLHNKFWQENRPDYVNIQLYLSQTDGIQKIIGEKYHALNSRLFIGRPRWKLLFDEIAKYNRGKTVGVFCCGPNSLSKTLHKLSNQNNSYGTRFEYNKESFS
Chain of NADPH oxidase 5 (Homo sapiens) (Q96PH1 whole entry, looked up): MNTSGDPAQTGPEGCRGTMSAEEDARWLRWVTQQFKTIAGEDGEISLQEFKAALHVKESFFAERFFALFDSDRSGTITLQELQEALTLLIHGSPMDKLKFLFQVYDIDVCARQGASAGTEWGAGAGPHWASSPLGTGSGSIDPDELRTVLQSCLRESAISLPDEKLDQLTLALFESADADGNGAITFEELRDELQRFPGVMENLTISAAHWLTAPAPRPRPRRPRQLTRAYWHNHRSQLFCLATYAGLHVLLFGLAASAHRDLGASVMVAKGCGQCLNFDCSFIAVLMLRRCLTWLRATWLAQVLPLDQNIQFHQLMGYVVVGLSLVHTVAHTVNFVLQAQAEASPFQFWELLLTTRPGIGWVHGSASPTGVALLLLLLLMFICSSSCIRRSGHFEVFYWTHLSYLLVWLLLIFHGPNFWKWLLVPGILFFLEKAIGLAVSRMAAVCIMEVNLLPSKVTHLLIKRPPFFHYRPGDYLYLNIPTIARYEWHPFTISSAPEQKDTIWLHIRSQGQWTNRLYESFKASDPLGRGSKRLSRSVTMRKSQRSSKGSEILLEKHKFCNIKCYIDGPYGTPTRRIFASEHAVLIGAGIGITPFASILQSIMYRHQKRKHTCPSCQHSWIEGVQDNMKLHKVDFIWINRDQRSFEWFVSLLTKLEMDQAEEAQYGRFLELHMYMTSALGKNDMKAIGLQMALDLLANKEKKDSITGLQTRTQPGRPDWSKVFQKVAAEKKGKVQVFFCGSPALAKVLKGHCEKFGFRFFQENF
Chain of Torsin-1A (Homo sapiens) (O14656 whole entry, looked up): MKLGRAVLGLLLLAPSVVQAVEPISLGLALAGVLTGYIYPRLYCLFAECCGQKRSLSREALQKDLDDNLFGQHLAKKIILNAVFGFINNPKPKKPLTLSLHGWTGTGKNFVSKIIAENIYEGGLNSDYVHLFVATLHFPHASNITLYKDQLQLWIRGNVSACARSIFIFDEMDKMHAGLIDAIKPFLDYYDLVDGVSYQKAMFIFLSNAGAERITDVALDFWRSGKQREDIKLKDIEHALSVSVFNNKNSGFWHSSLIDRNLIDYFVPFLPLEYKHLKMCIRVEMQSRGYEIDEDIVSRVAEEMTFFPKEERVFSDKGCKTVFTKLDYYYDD

As for `COC(=O)[C@@H]1N=C(c2ccc(OCCCO)cc2)O[C@@H]1c1ccccc1`, the composite z-score in test [1] is -0.508; in [6] it was -0.913; in test [7], -0.0762; in the test with Torsin-1A (Homo sapiens) [8], 1.01; with Torsin-1A (Homo sapiens) [9] it was 0.695; in test [10], -0.703. The molecule further returned a composite z-score in test [12] of -0.717. The z-score in test [2] was -1.64 (inactive); in test [3], -1.06 (inactive); in [4], -0.594 (inactive); in test [5] it was -1.38 (inactive); in [11], 0.813 (inactive); in [13] it was 24.5 (active). For the same molecule, the z-score was 12.5 (active) in test [14]; -1.03 (inactive) in test [15]; 0.82 (inactive) in [16]; 0.264 in test [17]; -0.499 (inactive) in test [18]; 1.02 (inactive) in test [19]. This molecule displayed a z-score in test [20] of -0.273.

`CCOC(=O)C=Cc1cccc(C)c1O`: the composite z-score in test [1] was -0.0909; in test [6] it was -0.259; in test [7], -0.0375; in the test with Torsin-1A (Homo sapiens) [8], 0.299; with Torsin-1A (Homo sapiens) [9], 0.777; in [10] it was 0.219. This molecule registered a composite z-score in [12] of -0.0011. The z-score was -4.73 (inactive) in test [2]; -1.02 (inactive) in [3]; 0.472 (inactive) in test [4]; -0.631 (inactive) in [5]; -0.718 (inactive) in [11]; 9 (active) in [13]. For the same molecule, the z-score in test [14] is -0.0712 (inactive); in test [15], 0.193 (inactive); in test [16] it was -2.11 (inactive); in test [17], 1.52; in test [18], -5.05 (inactive); in [19], -4.89 (inactive). Moreover, the z-score in test [20] is -4.98.

As to `[N-]=[N+]=Nc1ccccc1C[C@]1(C(=O)O)COC(c2ccc(OCCCO)cc2)=N1`, the composite z-score in test [1] was -0.0485; in test [6] it was -0.213; in [7], -0.0405; with Torsin-1A (Homo sapiens) [8], -2.54; in the test with Torsin-1A (Homo sapiens) [9] it was -1.52; in test [10] it was -1.14. Besides, the composite z-score in [12] turned out to be 0.199. For the same molecule, the z-score is 0.0518 (inactive) in test [2]; -0.812 (inactive) in [3]; 1.18 (inactive) in test [4]; -0.313 (inactive) in test [5]; -0.541 (inactive) in [11]; 23.9 (active) in [13]. Also, the z-score in [14] is 8.27 (active); in test [15], 4.11 (inactive); in [16], 0.935 (inactive); in test [17] it was -0.103; in [18] it was -2.44 (inactive); in test [19] it was -0.992 (inactive). In addition, in [20], the z-score is -2.7.

On to `COCCOC(=O)N1C(=O)[C@@]2(c3cc(C#CCNC(N)=O)ccc31)[C@H](C(N)=O)[C@H]1C(=O)O[C@H](c3ccccc3)[C@H](c3ccccc3)N1[C@@H]2c1ccccc1OCCO`, for which the composite z-score is 0.273 in test [1]; 0.0571 in test [6]; 0.183 in test [7]; 0.112 with Torsin-1A (Homo sapiens) [8]; 0.25 with Torsin-1A (Homo sapiens) [9]; 0.878 in [10]. Also, in [12], the composite z-score amounted to 0.0299. Also, the z-score is 0.406 (inactive) in test [2]; -0.0139 (inactive) in [3]; -0.465 (inactive) in test [4]; 0.0355 (inactive) in [5]; -0.77 (inactive) in [11]; 6.57 (inactive) in [13]. Further, the z-score in test [14] is 0.793 (inactive); in test [15], 1.18 (inactive); in [16] it was 0.269 (inactive); in test [17] it was -0.309; in test [18] it was 1.9 (inactive); in test [19], 1.37 (inactive). Further, in test [20], the z-score stood at 0.198.
